Measured values published in the supplement of paper PMC3545927.
This is one part of the list. The hit rate among all sequences tested is not known here.

Target: furin, P09958
Test: furin cleavage Z-score vs untreated control; higher = more cleavage, active = 3.5 or more, inactive = 1 or less, 8 variable residues between constant flanks
Method in brief: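 Purified furin cleaved 8-mer peptides that were fused to a cDNA oligonucleotide and held on magnetic beads by their N-terminus. Each 0.01 ml reaction used a 1:10 enzyme:substrate ratio in 50 mM HEPES pH 7.5 with CaCl2 and NaCl and ran 7.5, 15 or 30 min. Released DNA was adapter-tagged by PCR and sequenced, and read counts gave abundance. The cleavage Z-score came from log counts against furin-free reactions, lowess-adjusted and scaled by median absolute deviation.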

Sequence of furin, P09958 (P09958 whole entry): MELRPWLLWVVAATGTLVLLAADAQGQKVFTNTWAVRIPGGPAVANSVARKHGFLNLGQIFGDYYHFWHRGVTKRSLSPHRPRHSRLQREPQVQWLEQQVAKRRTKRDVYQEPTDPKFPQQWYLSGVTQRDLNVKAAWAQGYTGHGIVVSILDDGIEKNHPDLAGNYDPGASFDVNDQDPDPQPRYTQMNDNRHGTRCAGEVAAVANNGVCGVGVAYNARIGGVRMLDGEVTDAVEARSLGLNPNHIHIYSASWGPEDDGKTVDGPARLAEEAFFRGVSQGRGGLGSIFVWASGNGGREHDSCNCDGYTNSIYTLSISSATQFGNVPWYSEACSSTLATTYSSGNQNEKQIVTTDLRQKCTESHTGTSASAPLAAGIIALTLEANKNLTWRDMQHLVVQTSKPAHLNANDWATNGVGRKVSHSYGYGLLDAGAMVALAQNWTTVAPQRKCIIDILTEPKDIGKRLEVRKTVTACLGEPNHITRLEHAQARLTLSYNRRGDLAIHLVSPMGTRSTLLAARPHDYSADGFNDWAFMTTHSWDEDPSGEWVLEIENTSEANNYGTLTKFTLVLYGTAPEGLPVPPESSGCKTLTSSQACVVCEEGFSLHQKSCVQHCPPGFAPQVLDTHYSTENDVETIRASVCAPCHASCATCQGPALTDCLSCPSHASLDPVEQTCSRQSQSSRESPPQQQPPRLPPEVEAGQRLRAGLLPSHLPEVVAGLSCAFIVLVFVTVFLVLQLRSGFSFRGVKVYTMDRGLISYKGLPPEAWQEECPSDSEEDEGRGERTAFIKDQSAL

| Sequence | furin cleavage Z-score (7.5 min) | furin cleavage Z-score (15 min) | furin cleavage Z-score (30 min) |
| --- | --- | --- | --- |
| CAVEMEECSQAGNASASA [HC1790] | 0.132 (inactive) | -1.38 (inactive) | -1.19 (inactive) |
| CATTPCSGNWAGNASASA [HC1921] | 0.659 (inactive) | 0.815 (inactive) | -0.795 (inactive) |
| CAPVGSQLPCAGNASASA [HC1238] | 0.473 (inactive) | -1.27 (inactive) | 0.372 (inactive) |
| CAGVRATRKTAGNASASA [HC183] | 0.267 (inactive) | 0.577 (inactive) | 0.344 (inactive) |
| CAIREVPCHRAGNASASA [HC2424] | -0.0693 (inactive) | 1.33 | 2.41 |
| CAVIQMYTNVAGNASASA [HC709] | 0.334 (inactive) | -0.0874 (inactive) | -1.04 (inactive) |
| CARAKRRWAPAGNASASA [FS-2638] | 0.9 (inactive) | 1.95 | 0.773 (inactive) |
| CARAKREEKKAGNASASA [FS-2634] | 3.98 (active) | 2.96 | 4.64 (active) |
| CARAYRSSMRAGNASASA [FS-2894] | -1.12 (inactive) | -1.44 (inactive) | -1.22 (inactive) |
| CARAKRPLMVAGNASASA [FS-2884] | 0.123 (inactive) | 1.97 | -0.869 (inactive) |
| CARAKRAFLPAGNASASA [FS-1991] | 3.35 | 4.79 (active) | 6.29 (active) |
| CARAKRRAIRAGNASASA [FS-2637] | 10.3 (active) | 11.4 (active) | 9.08 (active) |
| CARAKRTTKRAGNASASA [FS-3241] | 8.36 (active) | 10.4 (active) | 9.38 (active) |
| CAAATLGFGAAGNASASA [HC790] | -0.962 (inactive) | 1.23 | 1.13 |
| CARDGRKVTVAGNASASA [FS-2902] | -0.804 (inactive) | -0.377 (inactive) | -1.67 (inactive) |
| CARAKRKVTRAGNASASA [FS-2636] | 3.09 | 4.94 (active) | 4.17 (active) |
| CARAKRRGGGAGNASASA [FS-2886] | 0.374 (inactive) | -1.9 (inactive) | 0.196 (inactive) |
| CANLLSVEEAAGNASASA [HC1411] | 1.03 | -1.37 (inactive) | 1.04 |
| CARKGRSYGSAGNASASA [FS-1902] | 2.38 | 4.19 (active) | 3.35 |
| CARKNRSFYAAGNASASA [FS-3222] | -0.489 (inactive) | 0.152 (inactive) | -1.6 (inactive) |
| CARKNRSQIVAGNASASA [FS-1731] | 0.382 (inactive) | 1.89 | 1.82 |
| CARKGRSQSVAGNASASA [FS-2688] | 0.447 (inactive) | 1.69 | 2.28 |
| CARKRRPYGSAGNASASA [FS-1960] | -0.105 (inactive) | 0.526 (inactive) | -2 (inactive) |

| Sequence | furin cleavage Z-score (7.5 min) | furin cleavage Z-score (15 min) | furin cleavage Z-score (30 min) |
| --- | --- | --- | --- |
| CARKNRSTASAGNASASA [FS-3159] | 4.98 (active) | 6.48 (active) | 5.71 (active) |
| CAESVTSTWVAGNASASA [HC2177] | 0.711 (inactive) | -0.0286 (inactive) | -0.582 (inactive) |
| CASCLWMMLLAGNASASA [HC527] | 0.0621 (inactive) | -0.464 (inactive) | 0.433 (inactive) |
| CAHYQDVLKEAGNASASA [HC1402] | -0.724 (inactive) | -0.493 (inactive) | 0.655 (inactive) |
| CAINRRTGRPAGNASASA [FS-34] | -0.402 (inactive) | -1.89 (inactive) | -1.13 (inactive) |
| CAIRRRTQRCAGNASASA [FS-933] | 7.07 (active) | 6.92 (active) | 6.54 (active) |
| CALSRRRVRCAGNASASA [FS-1543] | 10.2 (active) | 7.81 (active) | 8.22 (active) |
| CALRERPVRCAGNASASA [FS-458] | 2.04 | 2.12 | 4.39 (active) |
| CAYGAKDVRCAGNASASA [HC1422] | -0.0596 (inactive) | 0.548 (inactive) | 0.765 (inactive) |
| CAQRSRQVRCAGNASASA [FS-482] | 0.775 (inactive) | 0.292 (inactive) | 1.12 |
| CAQRQRSVRCAGNASASA [FS-481] | 1.64 | 0.494 (inactive) | 0.731 (inactive) |
| CATTPCSASWAGNASASA [HC1883] | -0.499 (inactive) | 0.682 (inactive) | -0.342 (inactive) |
| CAVVGCSMSYAGNASASA [HC2036] | 1.64 | -0.0657 (inactive) | 1.23 |
| CASTPCSGSWAGNASASA [HC1837] | -0.691 (inactive) | -0.464 (inactive) | -0.623 (inactive) |
| CARRARAVHDAGNASASA [FS-2769] | 0.991 (inactive) | 0.269 (inactive) | 0.722 (inactive) |
| CARPRRSLALAGNASASA [FS-2504] | 7.93 (active) | 10.2 (active) | 8.84 (active) |
| CARPRRELSLAGNASASA [FS-2501] | 9.83 (active) | 9.15 (active) | 8.79 (active) |
| CARPWKSVALAGNASASA [FS-1765] | 1.43 | 0.873 (inactive) | -0.932 (inactive) |
| CARRARSWAEAGNASASA [FS-1772] | 0.748 (inactive) | 2.17 | 4.73 (active) |
| CARRARSPHDAGNASASA [FS-1834] | 8.36 (active) | 9.74 (active) | 9.02 (active) |
| CARRARSSVCAGNASASA [FS-2771] | -0.135 (inactive) | 0.0716 (inactive) | 2.53 |
| CARPRRVIARAGNASASA [FS-2746] | 0.722 (inactive) | 0.121 (inactive) | 1.35 |
